This is part of a sample that, as a whole, favours compounds with a hit. Of some 79,000 tested, about 15% had one in any assay. Rule as the data show it: active = growth inhibition above about 70%; inactive = the rest.
Tests used:
[1] = NCI Yeast Anticancer Drug Screen. Data for the rad50 strain (AID 155);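 also: 0% = growth of vehicle-only cultures of the same strain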; details: S. cerevisiae rad50 strain growth inhibition; at 50.0 µM; active compounds read high
Summary of the method: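 Vehicle-treated cultures provide the reference for the growth inhibition reported for compound-exposed, repair-deficient yeast.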

[2] = NCI Yeast Anticancer Drug Screen. Data for the mec2-1 strain (AID 157); details: S. cerevisiae mec2-1 strain, at 50.0 µM, active compounds read high
Summary of the method: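 Using mec2-1 yeast: add compound, measure growth, express inhibition versus vehicle-treated cultures.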

[3] = NCI Yeast Anticancer Drug Screen. Data for the sgs1 mgt1 strain (AID 161);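 also: 0% = growth of cultures given vehicle only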; details: S. cerevisiae sgs1 mgt1 strain, at 50.0 µM, active compounds read high
Summary of the method: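 Percent growth inhibition was derived by comparing compound-exposed mutant yeast with vehicle-exposed cultures. The strain carries alterations in DNA damage repair.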

[4] = NCI Yeast Anticancer Drug Screen. Data for the cln2 rad14 strain (AID 165);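 also: 0% = growth equal to vehicle treated cultures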; details: S. cerevisiae cln2 rad14 strain, at 50.0 µM, active compounds read high
Summary of the method: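 Yeast strain cln2 rad14, bearing defects in cell cycle control and DNA repair, serves as the test system; values reflect growth inhibition compared with vehicle.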

[5] = NCI Yeast Anticancer Drug Screen. Data for the bub3 strain (AID 167); details: S. cerevisiae bub3 mutant strain, at 50.0 µM, active compounds read high
Summary of the method: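 Mutant yeast screening strain plus compound; vehicle-treated cultures serve as the 0% inhibition reference.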

[6] = NCI Yeast Anticancer Drug Screen. Data for the mlh1 rad18 strain (AID 175); details: S. cerevisiae mlh1 rad18 strain growth inhibition; at 50.0 µM; active compounds read high
Summary of the method: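 Steps: expose repair-defective yeast to compound; measure growth; express inhibition against vehicle-treated controls.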

Measured: growth inhibition

C1CSCCCSCCSCCCSC1
inactive: [1] -15.1% | [2] -9.45% | [3] 3.6% | [4] 5.3% | [5] 0.2% | [6] 4.45%

CC1(C)C2CCC(=O)C1C(OCc1ccccc1)C2 (stereo unspecified)
inactive: [1] -22.1% | [2] 15.7% | [3] -21.1% | [4] -0.85% | [5] -11.6% | [6] -47.4%

NCCNCCCCCCCCCCCCOS(=O)(=O)O
inactive: [1] -32.8% | [2] -23.6% | [3] -6.35% | [4] -15.3% | [5] -25% | [6] -11.4%

CCNc1ccc2c(c1)C(=O)c1ccccc1-2
inactive: [1] 28.9% | [2] 7.5% | [3] 17.4% | [4] 3.6% | [5] -4.05% | [6] -0.05%

O=S(=O)(CS(=O)(=O)Nc1ccccc1)Nc1ccccc1
inactive: [1] 21.1% | [2] 26.9% | [3] 21.7% | [4] -4.45% | [5] 11.3% | [6] 21.3%

NC(=O)COc1ncc(Cl)cc1Cl
inactive: [1] 4.05% | [2] -6.45% | [3] 3.15% | [4] -19.4% | [5] 4.4% | [6] 3.35%

C=CCOCC(O)CO (stereo unspecified)
inactive: [1] 32.5% | [2] -3.9% | [3] 29.8% | [4] 16.8% | [5] 10.1% | [6] 28.1%

O=[N+]([O-])c1ccc(N/N=C/c2ccccn2)nc1
inactive: [1] 8.1% | [2] -6.1% | [3] 10.1% | [4] -7.7% | [5] 6% | [6] 5.4%

CC1CC/C(=C\c2ccccc2)C(=O)/C1=C/c1ccccc1 (stereo unspecified)
inactive: [1] 22.2% | [2] -11.1% | [3] 13.8% | [4] 9.45% | [5] 30.2% | [6] 28.8%

NC(=O)O/N=C/c1ccccn1
inactive: [1] -12.1% | [2] 2.75% | [3] -17.4% | [4] -10% | [5] -2.65% | [6] -6.95%

C(=N\OCc1ccccc1)/c1ncccc1C1OCCO1
inactive: [1] -10.6% | [2] -23.1% | [3] -0.5% | [4] 20.2% | [5] -5.8% | [6] -8.75%

C=CCCCCOCOCCOC
inactive: [1] 13.7% | [2] 17.6% | [3] 5.8% | [4] 0.5% | [5] 0.15% | [6] -28.4%

CC1=N/C(=C/c2ccccc2)C(=O)O1
inactive: [1] 7.6% | [2] 0.75% | [3] 11.6% | [4] -26.7% | [5] 12.5% | [6] 10%

CCc1ccccc1Cc1ccccc1
inactive: [1] 1.8% | [2] -4.75% | [3] -0.2% | [4] 4.65% | [5] -1.55% | [6] 10.7%

O=C(OC(c1ccccc1)c1ccccc1)c1ccccc1C(=O)c1ccccc1
inactive: [1] -18.6% | [2] -15.1% | [3] -21% | [4] -16.6% | [5] -3.25% | [6] -36.1%

Clc1ccc(C2=NCCO2)cc1
inactive: [1] -23.8% | [2] -32.1% | [3] -5.75% | [4] -11.8% | [5] 4.85% | [6] -26.3%

O=CNC(NC=O)NC=O
inactive: [1] -3.4% | [2] -2.2% | [3] -2.15% | [4] 15.2% | [5] -4.3% | [6] 0.95%

Cc1cc(S(=O)(=O)O)cc(Cl)c1N
inactive: [1] -11.3% | [2] -27.9% | [3] -0.85% | [4] -0.5% | [5] -23.8% | [6] -9.4%

CN(C)C=Nc1cc2c3c(c1)CCCN3CCC2
inactive: [1] 10.8% | [2] -0.5% | [3] 13.3% | [4] 11.8% | [5] -2.6% | [6] 31.4%

COc1cccc(C2c3cc4c(cc3OC(N3CCCC3)C2C)OCO4)c1OC (stereo unspecified)
inactive: [1] 24.8% | [2] 17.6% | [3] -9.65% | [4] 1% | [5] 11.4% | [6] 29.9%

CCNC(=O)c1cc2ccccc2cc1O
inactive: [1] 1.4% | [2] -6.85% | [3] -6.5% | [4] -46% | [5] -15.7% | [6] 6.55%

Cc1cccc(NC(=O)/C=C/C(=O)O)c1
inactive: [1] -31.9% | [2] -41% | [3] -17.9% | [4] -20.9% | [5] -29.6% | [6] -45.1%

CC[N+](C)(CC)CCOC(=O)C(c1ccccc1)C(O)C1CCCCC1 (stereo unspecified)
inactive: [1] 29.8% | [2] -5.45% | [3] 3.8% | [4] 17.3% | [5] -0.3% | [6] 8.75%

Cc1oc2nc(N(C)C)n3nnnc3c2c1C
inactive: [1] -0.35% | [2] -8.5% | [3] -6.15% | [4] -4.1% | [5] 25.3% | [6] -14.4%

O=C1COC(=O)N1
inactive: [1] -6.85% | [2] -22.4% | [3] -3.45% | [4] -3.35% | [5] 0.2% | [6] 8.25%

O=c1[nH]c(=O)n(COCc2ccccc2)c2ccc(Br)cc12
inactive: [1] -7.55% | [2] -9.5% | [3] -2.75% | [4] -20.4% | [5] -6.95% | [6] -61.5%

CC(=O)c1nc(C#N)c(N)o1
inactive: [1] 1.9% | [2] -3.55% | [3] -17.7% | [4] 20.8% | [5] -20.2% | [6] -23.4%

CC(C)c1ccc(C(=O)OCCCc2ccccc2)cc1
inactive: [1] 8.7% | [2] -5.65% | [3] 18.2% | [4] -10.7% | [5] 4% | [6] 0.8%

CC(=O)COc1cccc2ccccc12
inactive: [1] -1.15% | [2] -3.1% | [3] -2.05% | [4] -36.4% | [5] -23.8% | [6] -2.35%

OCC1C=Cc2ccccc21 (stereo unspecified)
inactive: [1] -3.8% | [2] 0.65% | [3] -0.6% | [4] 2.15% | [5] 14.5% | [6] -2.4%

COc1ccc(C2(C)OCCC(C)O2)cc1 (stereo unspecified)
inactive: [1] -0.25% | [2] -18.1% | [3] 0.1% | [4] -24.1% | [5] -5.2% | [6] 10.6%

CC(C)C[N+](=O)[O-]
inactive: [1] -23.4% | [2] -21.1% | [3] -4.05% | [4] -12.7% | [5] -1.25% | [6] 11.3%

CCON=C1C(C)(C)C(C)(C)C(C)(C)C1(C)C
inactive: [1] -13.4% | [2] 0.2% | [3] -24.6% | [4] 37.4% | [5] -16.1% | [6] -2.05%

Cc1ccc(NC(=O)CNc2ccc3c(c2)Cc2ccccc2-3)cc1
inactive: [1] -1.05% | [2] 14.6% | [3] 24.9% | [4] -37.5% | [5] 34.5% | [6] 27.2%

Cc1cc(C(C)C)cc(C(C)C)c1
inactive: [1] -6.25% | [2] -13.9% | [3] -9.45% | [4] -4% | [5] -0.85% | [6] 7.95%

CCOc1ccc(NC(=S)NC=C(C#N)C#N)cc1
inactive: [1] -17.8% | [2] -12.6% | [3] -9.55% | [4] -4.9% | [5] 7.75% | [6] -5.75%

COc1cccc2c1C(=O)OC2c1cccc2ccccc12 (stereo unspecified)
inactive: [1] 10.5% | [2] -7.45% | [3] 7.25% | [4] 28.2% | [5] 4.3% | [6] 16%

Cc1ccc(-c2cc(C(=O)NN)c(C#N)c(=O)[nH]2)cc1
inactive: [1] 11.4% | [2] 0.55% | [3] -0.85% | [4] 15.1% | [5] -13.2% | [6] 26.1%

CCc1cc(O)c([N+](=O)[O-])cc1[N+](=O)[O-]
inactive: [1] -15.7% | [2] -3.95% | [3] 21.1% | [4] -34.8% | [5] -17.2% | [6] -7.95%

NC(=O)N/N=C/c1ccc2c(c1)OCO2
inactive: [1] 20.1% | [2] -7.9% | [3] 0% | [4] 8.45% | [5] -0.15% | [6] 13.8%

O=C(CCN1CCCC1)Nc1ccc2sc3ccccc3c(=O)c2n1
inactive: [1] 38.5% | [2] -61.8% | [3] 8.75% | [4] 9.7% | [5] 16.6% | [6] 10.6%
